Values without a mark were called inactive. For some of these results: Results with a measured potency or affinity are listed apart. The source made the active and inactive calls. Unless noted, no rule for the calls is given here.

The nature of assay [1]: antimalarial activity against Dd2 strain (AID 2302;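 active = growth inhibition above 50% at the single 2 µM test dose, taken to imply half-maximal potency below 2 µM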;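 also: 0% = DMSO untreated growth and 100% = chloroquine plus artemisinin killed control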). As to conditions: P. falciparum Dd2 in RBCs, LDH growth readout, 72 h; at 2 µM; stronger effect = higher value.
Assay [2] is described as follows: HepG2 cytotoxicity, primary screen, cytotoxicity control for P. falciparum antimalarial project, cell-based, ATP luminescence (AID 2303;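 active = inhibition above 50%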;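 also: 0% = DMSO wells and 100% = digitonin-killed cells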). The conditions noted are these: HepG2 viability, 24-48 h, at 10 µM, stronger effect = higher value.
In assay [3] the target is L-lactate dehydrogenase (Plasmodium falciparum (isolate CDC / Honduras)) (UniProt Q27743). Nature of the assay: PfLDH activity inhibition – cell lysate, 3D7 strain, counter-screen for P. falciparum growth inhibition project (AID 2304).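 Also: 0% = vehicle and 100% = reference inhibitor.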 The conditions noted are these: P. falciparum 3D7 crude extract, LDH APAD/NBT absorbance; at 2 µM; stronger effect = higher value. In general terms: Counterscreens check selectivity or assay interference.

A short description of assay [4]: inhibition of 3D7 malaria parasite growth – strain 3D7 (AID 2306).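 Also: 0% = DMSO wells and 100% = chloroquine plus artemisinin control wells.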 The conditions noted are these: P. falciparum 3D7 erythrocytic growth, LDH absorbance, 72 h; at 2 µM; stronger effect = higher value.
The target of assay [5] is Calcium-dependent protein kinase 1 (Plasmodium falciparum (isolate 3D7)) (UniProt P62344). Nature of the assay: PfCDPK1 kinase inhibitors, biochemical, TCAMS library (AID 1159585; cut-off not given, nearly all actives have IC50 up to about 0.98 µM;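 also: inhibitors leave more ATP so luminescence rises with inhibition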). As to conditions: recombinant PfCDPK1, Kinase-Glo ATP depletion luminescence. In general terms: In Kinase-Glo more light means more ATP remaining.
Assay [6] addresses Plasmodium falciparum protein kinase 6 (PK6, PF3D7_1337100) (UniProt Q8IDW1). Kind of assay: PfPK6 kinase inhibitors, biochemical, TCAMS library (AID 1159586). As to conditions: recombinant PfPK6, Kinase-Glo ATP depletion luminescence.
In assay [7] the target is Protein kinase 7 (PK7), Plasmodium falciparum 3D7 (PF3D7_0213400) (UniProt Q7YTF7). Kind of assay: inhibition of Plasmodium PK7 catalytic activity – biochemical, TCAMS antimalarial set, Kinase-Glo luminescence (AID 1159587). As to conditions: recombinant PfPK7, Kinase-Glo ATP depletion luminescence.
For assay [8], the target named is Calcium-dependent protein kinase 4 (Plasmodium falciparum (isolate 3D7)) (UniProt Q8IBS5). Kind of assay: PfCDPK4 kinase inhibitors, biochemical, TCAMS library (AID 1159588; cut-off not given, nearly all actives have IC50 up to about 0.91 µM). The conditions noted are these: recombinant PfCDPK4, Kinase-Glo ATP depletion luminescence.
Chain of Calcium-dependent protein kinase 4 (Plasmodium falciparum (isolate 3D7)) (Q8IBS5 whole entry, looked up): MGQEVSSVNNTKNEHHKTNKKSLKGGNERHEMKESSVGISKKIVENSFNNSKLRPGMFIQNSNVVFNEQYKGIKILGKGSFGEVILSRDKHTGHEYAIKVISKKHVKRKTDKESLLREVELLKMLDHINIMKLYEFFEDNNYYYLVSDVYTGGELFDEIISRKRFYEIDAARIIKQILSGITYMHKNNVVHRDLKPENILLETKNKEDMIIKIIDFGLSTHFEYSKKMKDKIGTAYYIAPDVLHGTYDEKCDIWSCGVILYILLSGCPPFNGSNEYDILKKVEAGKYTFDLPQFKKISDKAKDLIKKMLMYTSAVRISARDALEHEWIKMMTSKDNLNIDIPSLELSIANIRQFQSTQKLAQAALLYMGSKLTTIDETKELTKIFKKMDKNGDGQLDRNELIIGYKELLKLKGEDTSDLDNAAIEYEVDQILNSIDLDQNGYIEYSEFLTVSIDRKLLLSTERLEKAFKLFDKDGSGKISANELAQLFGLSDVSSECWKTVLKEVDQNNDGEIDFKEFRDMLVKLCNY

Chain of L-lactate dehydrogenase (Plasmodium falciparum (isolate CDC / Honduras)) (Q27743 whole entry, looked up): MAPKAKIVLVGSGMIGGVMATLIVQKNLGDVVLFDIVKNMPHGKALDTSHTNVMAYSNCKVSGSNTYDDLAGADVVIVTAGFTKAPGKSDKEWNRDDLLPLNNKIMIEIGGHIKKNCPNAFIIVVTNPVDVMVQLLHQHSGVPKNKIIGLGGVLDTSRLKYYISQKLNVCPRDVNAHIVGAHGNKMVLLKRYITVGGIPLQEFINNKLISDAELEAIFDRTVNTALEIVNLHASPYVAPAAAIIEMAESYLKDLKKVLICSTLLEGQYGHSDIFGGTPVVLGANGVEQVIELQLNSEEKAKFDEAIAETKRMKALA
Chain of Calcium-dependent protein kinase 1 (Plasmodium falciparum (isolate 3D7)) (P62344 whole entry, looked up): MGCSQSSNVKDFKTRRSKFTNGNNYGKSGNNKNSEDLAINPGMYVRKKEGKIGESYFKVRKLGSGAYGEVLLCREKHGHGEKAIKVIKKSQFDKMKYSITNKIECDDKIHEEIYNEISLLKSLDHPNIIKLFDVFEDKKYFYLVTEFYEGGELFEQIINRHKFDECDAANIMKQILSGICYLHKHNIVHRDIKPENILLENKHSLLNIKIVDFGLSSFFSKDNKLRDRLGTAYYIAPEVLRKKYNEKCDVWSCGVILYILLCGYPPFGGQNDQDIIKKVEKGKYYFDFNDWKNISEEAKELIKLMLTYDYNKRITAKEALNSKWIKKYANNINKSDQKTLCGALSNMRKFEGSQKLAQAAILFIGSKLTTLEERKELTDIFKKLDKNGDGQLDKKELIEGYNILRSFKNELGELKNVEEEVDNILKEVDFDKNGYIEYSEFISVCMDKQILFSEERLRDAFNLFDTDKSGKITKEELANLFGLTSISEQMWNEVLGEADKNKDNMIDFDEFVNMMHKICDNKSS
Chain of Plasmodium falciparum protein kinase 6 (PK6, PF3D7_1337100) (Q8IDW1 1-305): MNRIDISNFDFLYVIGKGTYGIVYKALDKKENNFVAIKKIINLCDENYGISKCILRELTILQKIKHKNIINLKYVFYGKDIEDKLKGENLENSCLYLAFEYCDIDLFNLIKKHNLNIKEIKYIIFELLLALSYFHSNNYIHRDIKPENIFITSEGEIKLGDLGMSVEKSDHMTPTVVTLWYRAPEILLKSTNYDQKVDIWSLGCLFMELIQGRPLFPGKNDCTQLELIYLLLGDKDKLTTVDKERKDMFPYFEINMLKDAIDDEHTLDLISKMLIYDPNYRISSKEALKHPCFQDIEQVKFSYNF
Chain of Protein kinase 7 (PK7), Plasmodium falciparum 3D7 (PF3D7_0213400) (Q7YTF7 1-343): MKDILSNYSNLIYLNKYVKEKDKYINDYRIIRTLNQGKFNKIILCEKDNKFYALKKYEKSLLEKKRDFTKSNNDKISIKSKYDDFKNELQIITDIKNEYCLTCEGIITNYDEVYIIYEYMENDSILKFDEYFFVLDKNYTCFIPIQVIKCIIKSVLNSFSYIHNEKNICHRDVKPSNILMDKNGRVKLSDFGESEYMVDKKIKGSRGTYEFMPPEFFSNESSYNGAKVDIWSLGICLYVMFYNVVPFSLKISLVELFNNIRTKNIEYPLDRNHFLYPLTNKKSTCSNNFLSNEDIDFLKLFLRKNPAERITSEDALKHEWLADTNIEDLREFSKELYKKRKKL

As to `Fc1ccc2nc(-c3cccc(-c4ccc(CNCCc5ccncc5)cc4)c3)[nH]c2c1`, the growth inhibition in assay [1] is 100% (active); in assay [4], 99% (active). Also, the inhibition – broadly, the relative decrease from the control value, in per cent – is 44% in assay [2] and 4% in assay [3]. Further, the outcome in assay [5], in assay [6], in assay [7] and in assay [8] was inactive.

Consider `Cc1cccc2[nH]c(-c3cccc(-c4ccc(NC(=O)c5ccoc5)cc4)c3)nc12`, for which the growth inhibition in assay [1] was 56% (active); in assay [4], 99% (active). In addition, the inhibition in assay [2] was 65% (active); in assay [3], -5%. The result in assay [5], in assay [6], in assay [7] and in assay [8] was inactive.

Turning to `CC(=O)Nc1ccc(CN2CCC(NC(=O)c3ccc(-c4cccc(F)c4)s3)CC2)cc1`, the growth inhibition in assay [1] is 13%; in assay [4], 96% (active). In addition, the inhibition in assay [2] is 6%; in assay [3], 0%. In addition, the result in assay [5], in assay [6], in assay [7] and in assay [8] was inactive.

`CN1CCCC(CN2CCN(Cc3cccc(-c4csc(-c5nc6ccccc6[nH]5)c4)c3)CC2)C1` (stereo not given): the growth inhibition in assay [1] and in assay [4] was 100% (active) throughout. Besides, the inhibition in assay [2] was 65% (active); in assay [3] it was -4%. In addition, the result in assay [5], in assay [6], in assay [7] and in assay [8] was inactive.

As to `O=C(Nc1cccc(CN2CCN(C(=O)c3cccs3)CC2)c1)c1cccs1`, the growth inhibition was 91% (active) in assay [1] and 95% (active) in assay [4]. Besides, the inhibition in assay [2] is -2%; in assay [3] it was 3%. Moreover, the result in assay [5], in assay [6], in assay [7] and in assay [8] was inactive.

As to `CCOC(=O)c1ccc(NC(=O)N[C@H]2CCN(CCCCCNC(=O)/C=C/c3ccc(Cl)c(Cl)c3)C2)cc1`, the growth inhibition is 1% in assay [1] and 98% (active) in assay [4]. Further, the inhibition in assay [2] is 21%; in assay [3], -4%. Besides, the result in assay [5], in assay [6], in assay [7] and in assay [8] was inactive.

In the case of `Fc1ccc2nc(-c3ccc(-c4cccc(CN5CCN(CCN6CCOCC6)CC5)c4)cc3)[nH]c2c1`, the results for the growth inhibition in assay [1] and in assay [4] were 100% (active) and 101% (active), respectively. In addition, the inhibition in assay [2] is 35%; in assay [3], 4%. The outcome in assay [5], in assay [6], in assay [7] and in assay [8] was inactive.

For the compound `Clc1cnc2ccc3c(c2c1CCN1CCC(NCc2cc4c(cn2)OCCO4)CC1)OCCO3`, the values for the growth inhibition in assay [1] and in assay [4] were 18% and 92% (active), respectively. For the same compound, the inhibition in assay [2] is 3%; in assay [3], -2%. In addition, the result in assay [5], in assay [6], in assay [7] and in assay [8] was inactive.

Turning to `CN(C)S(=O)(=O)c1ccc(Nc2nc(NCCC3C=NC=N3)nc3cc[nH]c(=O)c23)cc1` (stereo not given), the values for the growth inhibition in assay [1] and in assay [4] were 63% (active) and 96% (active), respectively. For the same compound, the inhibition in assay [2] is 8%; in assay [3], 2%. In addition, the outcome in assay [5], in assay [6], in assay [7] and in assay [8] was inactive.

As for `CCC(Cc1ccccc1)c1cc(O)c(Cc2ccc(-c3ccccc3)cc2)c(=O)o1` (stereo not given), the results for the growth inhibition in assay [1] and in assay [4] were -3% and 89% (active), respectively. In addition, the inhibition is 3% in assay [2] and -1% in assay [3]. In addition, the result in assay [5], in assay [6], in assay [7] and in assay [8] was inactive.

Take `COc1ccc2c(=O)c(C3CCC(c4ccc(Cl)cc4)CC3)c(C)[nH]c2c1` (stereo not given): the growth inhibition in assay [1] was 84% (active); in assay [4] it was 97% (active). In addition, the results for the inhibition in assay [2] and in assay [3] were 2% and 1%, respectively. The outcome in assay [5], in assay [6], in assay [7] and in assay [8] was inactive.

For the compound `C=Cc1ccccc1C1(O)CCN(CCCCNC(=O)c2ccc(-c3ccc(C#N)cc3)cc2)CC1`, the growth inhibition in assay [1] is 64% (active); in assay [4], 88% (active). Also, the figures for the inhibition in assay [2] and in assay [3] were 27% and 0%, respectively. Besides, the outcome in assay [5], in assay [6], in assay [7] and in assay [8] was inactive.

In the case of `COc1ccc(C2C(C(=O)Nc3cc(OC)c(OC)c(OC)c3)c3cc(OC)c(OC)cc3C(=O)N2C)cc1` (stereo not given), the values for the growth inhibition in assay [1] and in assay [4] were 100% (active) and 98% (active), respectively. For the same compound, the inhibition in assay [2] is 9%; in assay [3], 2%. Also, the outcome in assay [5], in assay [6], in assay [7] and in assay [8] was inactive.

As for `CN(C)c1ccc(C=CC(=O)NC(=O)c2ccccc2O)cc1`, the growth inhibition in assay [1] is 97% (active); in assay [4] it was 92% (active). For the same compound, the figures for the inhibition in assay [2] and in assay [3] were 6% and -1%, respectively. In addition, the result in assay [5], in assay [6], in assay [7] and in assay [8] was inactive.

As to `O=C(Nc1ccc(C(F)(F)F)cc1)NC1CCN(c2ccnc3ccccc23)C1` (stereo not given), the results for the growth inhibition in assay [1] and in assay [4] were 89% (active) and 102% (active), respectively. For the same compound, the inhibition in assay [2] is 13%; in assay [3], 0%. Further, the result in assay [5], in assay [6], in assay [7] and in assay [8] was inactive.

Consider `COCCn1c(-c2cccc(Cl)c2)nn(-c2ccc([N+](=O)[O-])cc2Cl)c1=S`, for which the figures for the growth inhibition in assay [1] and in assay [4] were 99% (active) and 100% (active), respectively. For the same compound, the inhibition was 2% in assay [2] and -2% in assay [3]. In addition, the outcome in assay [5], in assay [6], in assay [7] and in assay [8] was inactive.

As to `Fc1ccc(-c2cc(NCCCn3ccnc3)nc(-c3cccnc3)n2)cc1`, the growth inhibition in assay [1] is 70% (active); in assay [4], 99% (active). Also, the inhibition was 11% in assay [2] and 0% in assay [3]. Besides, the outcome in assay [5], in assay [6], in assay [7] and in assay [8] was inactive.

Turning to `O=C(/C=C/c1ccc(Cl)c(Cl)c1)N1CCN(C(=O)Nc2cccc(C(F)(F)F)c2)CC1`, the growth inhibition in assay [1] was 100% (active); in assay [4] it was 99% (active). Moreover, the inhibition was 53% (active) in assay [2] and 4% in assay [3]. The result in assay [5], in assay [6], in assay [7] and in assay [8] was inactive.

In the case of `O=C(c1cccs1)N(Cc1cccc(-c2ccc(CNCCc3ccccc3)cc2)c1)C1CCN(Cc2ccccc2)CC1`, the growth inhibition in assay [1] is 76% (active); in assay [4], 95% (active). The results for the inhibition in assay [2] and in assay [3] were 3% and -3%, respectively. For the same compound, the outcome in assay [5], in assay [6], in assay [7] and in assay [8] was inactive.

Turning to `CCOC(=O)c1cc(Cl)cc(Cl)c1OCCCON1C(N)=NC(N)=NC1(C)C`, the growth inhibition in assay [1] was 97% (active); in assay [4], 93% (active). Further, the inhibition in assay [2] was 70% (active); in assay [3], -6%. Besides, the outcome in assay [5], in assay [6], in assay [7] and in assay [8] was inactive.

(Values after PubChem BioAssay.)
